Experimental findings from PubChem BioAssay (NCATS) are described below.

Experiment [1] can be described thus: Cell Viability - MRC5 (AID 434; calls by dose curve;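 note: potency is the fitted concentration of half-maximal effect; potency reflects cytotoxicity seen as loss of intracellular ATP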). To be noted: MRC5 lung fibroblast viability, qHTS. Put shortly:
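MRC5 normal human lung fibroblasts (1500/well) were treated with compounds for 40 hr at 37 °C in complete medium, and viable cells were measured as intracellular ATP by CellTiter-Glo luminescence. AC50 came from Hill fits, normalized to DMSO and 100 uM tamoxifen.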
For orientation: Quantitative high-throughput screening tests each substance at several concentrations.

The nature of experiment [2]: Cell Viability - SK-N-SH (AID 435; calls by dose curve;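 note: potency is the fitted concentration of half-maximal effect; compound exposure lasted 40 h at 37 °C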). To be noted: SK-N-SH neuroblastoma cell viability qHTS. Put shortly:
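SK-N-SH human neuroblastoma cells (1500/well) were exposed to compounds in complete medium for 40 h at 37 °C, and intracellular ATP was then measured by CellTiter-Glo luminescence. AC50 was taken from Hill fits, normalized to DMSO and 100 uM tamoxifen.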

Experiment [3] can be described thus: Cellular Toxicity (caspase-3) Jurkat (AID 655).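 Note: cells exposed to compound for 16 h at 37 °C before reading.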 To be noted: Jurkat caspase-3 activation, luminescence; caspase-3 activation: at 92.2 µM (top of the series), DMSO = 0%, tamoxifen = 100%. In short, it runs like this:
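Jurkat cells (5000/well) in complete medium were treated with compounds for 16 hr at 37 °C, then Caspase-Glo 3/7 luminescence was read after 20 min at room temperature. Data normalized to DMSO (basal) and 100 uM tamoxifen (100%); AC50 from Hill fit.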

Experiment [4] is described as follows: Cellular Toxicity (caspase-3) HUV-EC-C (AID 656). To be noted: HUV-EC-C cells, caspase-3 activation (apoptosis), vehicle = 0, 100 µM tamoxifen = 100%; series mostly up to 92.2 µM. In short, it runs like this:
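HUV-EC-C endothelial cells, 1000/well, were pre-incubated 5 hr at 37°C, then exposed to compounds for 16 hr at 37°C. Caspase-Glo 3/7 luminescence was read after 20 min at room temperature. AC50 came from Hill fits, normalized to DMSO and 100 uM tamoxifen.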

A short description of experiment [5]: Cellular Toxicity (caspase-3) H-4-II-E (AID 663).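 Note: cells exposed to compound for 16 hr before readout.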 The following applies: H-4-II-E rat hepatoma; Potency: caspase-3 activation; series mostly up to 92.2 µM. In short, it runs like this: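 Luminescence from caspase-cleaved aminoluciferin substrate, read 20 min after reagent addition, reports caspase 3/7 activation in rat H-4-II-E cells after 16 hr compound exposure. Normalized to DMSO (basal) and 100 uM tamoxifen (100%); AC50 from Hill fits.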

The target of experiment [6] is Cytochrome P450 3A4 (Homo sapiens) (UniProt P08684). Briefly: qHTS Assay for Inhibitors and Substrates of Cytochrome P450 3A4 (AID 884). Note: % is set by controls: 0 for no effect and ±100 for the full control effect; nearly all actives have a fitted effect of over 50% in size. The following applies: recombinant CYP3A4, Luciferin-PPXE luminescence; series mostly up to 57.1 µM. In short, it runs like this:
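20 nM human CYP3A4 with 25 uM Luciferin-PPXE (at KM) in 200 mM KPO4, preincubated 10 min with compound; NADPH regeneration started a 60 min RT reaction. Luciferin detected by luminescence, normalized to 57 uM ketoconazole as full inhibition.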

Experiment [7] can be described thus: MultiTox-Fluor Cytotoxicity Assay - LYMP1-001 - Live Cells (AID 947).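 Note: 0% = DMSO only and full inhibition = tetraoctylammonium bromide control.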 The following applies: LYMP1-001 lymphoblastoid cells, live-cell protease fluorescence viability; series mostly up to 92.2 µM.
Experiment [8] in a line: Cell Viability - LYMP1-002 - Assay at 16 hr (AID 948).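 Note: 0% = DMSO alone and full effect = 92 µM tetraoctylammonium bromide.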 To be noted: LYMP1-002 lymphoblastoid cell viability; series mostly up to 92.2 µM. Put shortly: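 Human lymphoblastoid cells (LYMP1-002), 2500/well, were preincubated 5 hr at 37 C, then exposed to compounds for 16 hr at 37 C in complete medium. Cellular ATP was read by CellTiter-Glo luminescence after 30 min at room temperature; AC50 from Hill fits.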

Experiment [9] is described as follows: Cell Viability - LYMP2-004 (AID 966).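 Note: plate controls were DMSO only for no effect and tetraoctylammonium bromide control for full effect; nearly all actives have a fitted effect of over 65% in size.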 The following applies: LYMP2-004 lymphoblastoid cell viability, qHTS; series mostly up to 92.2 µM. Put shortly:
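Cells seeded 2500/well, rested 5 hr at 37 C, dosed across a concentration series, incubated 24 hr at 37 C, then CellTiter-Glo added for 30 min at room temperature and luminescence read. Hill fitting gave AC50.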

Experiment [10] is described as follows: Cell Viability - LYMP2-015 (AID 971).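 Note: 0% = DMSO only and full effect = 92 µM tetraoctylammonium bromide; nearly all actives have a fitted effect of over 55% in size.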 To be noted: LYMP2-015 lymphoblastoid cell viability; series mostly up to 92.2 µM. Put shortly: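 Luminescent ATP read-out (CellTiter-Glo) served as the viability measure after lymphoblastoid cells were exposed to compounds for 24 hours at 37 C. Concentration-response data were fitted with the Hill equation to give AC50.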

Experiment [11] can be described thus: Cell Viability - LYMP2-019 (AID 973).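 Note: 0% = DMSO alone and full effect = 92 µM tetraoctylammonium bromide; nearly all actives have a fitted effect of over 55% in size.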 The following applies: LYMP2-019 lymphoblastoid cell line viability; series mostly up to 92.2 µM. Put shortly: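 Luminescent ATP read-out (CellTiter-Glo, 30 min room temperature) served as the viability measure after 24 hr treatment of lymphoblastoid cells at 37 C. Concentration-response data were fitted to the Hill equation for AC50.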

A short description of experiment [12]: Cell Viability - LYMP2-007 (AID 979).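 Note: cells exposed to compound for 24 h before reading; 0% = DMSO only and the negative end = 92 µM tetraoctylammonium bromide; nearly all actives have a fitted effect of over 60% in size.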 To be noted: LYMP2-007 lymphoblastoid cell viability; series mostly up to 92.2 µM. Put shortly: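 Luminescent ATP signal (CellTiter-Glo) serves as the viability read-out after 24 hr compound treatment of lymphoblastoid cells in complete medium at 37 C. Concentration-response data were fitted to the Hill equation to give AC50 values.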

A short description of experiment [13]: Cell Viability - LYMP2-008 (AID 980). Note: % is set by controls: 0 for no effect and ±100 for the full control effect; nearly all actives have a fitted effect of over 60% in size. To be noted: LYMP2-008 lymphoblastoid cell viability, qHTS; series mostly up to 92.2 µM. Put shortly:
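qHTS, human lymphoblastoid line, 2500 cells/well; 5 hr preincubation, 24 hr compound, 37 C. CellTiter-Glo ATP luminescence. AC50 via Hill equation. Tetraoctylammonium bromide positive control.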

Experiment [14] in a line: Cell Viability - LYMP2-014 (AID 983).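 Note: plate controls were DMSO only for no effect and 92 µM tetraoctylammonium bromide for full effect; nearly all actives have a fitted effect of over 50% in size.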 The following applies: LYMP2-014 lymphoblastoid cells, viability qHTS; series mostly up to 92.2 µM. In short, it runs like this:
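Luminescent ATP signal (CellTiter-Glo, 30 min at room temperature) serves as the viability read-out after 24 hr compound exposure at 37 C. Cells were seeded at 2500 per well and settled 5 hr beforehand.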

Experiment [15] is described as follows: Cell Viability - LYMP2-018 (AID 985).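 Note: plate controls were DMSO only for no effect and tetraoctylammonium bromide at 92 µM for full effect; nearly all actives have a fitted effect of over 50% in size.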 To be noted: LYMP2-018 lymphoblastoid cells, viability (qHTS); series mostly up to 92.2 µM. In short, it runs like this:
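Luminescent ATP signal (CellTiter-Glo, read after 30 min at room temperature) reports viable cells after 24 hr compound treatment at 37 C. Concentration-response data were fitted to the standard Hill equation for AC50.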

Experiment [16] is described as follows: Cell Viability - LYMP2-020 (AID 986).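 Note: plate controls were DMSO only for no effect and tetraoctylammonium bromide at 92 µM for full effect; nearly all actives have a fitted effect of over 55% in size.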 The following applies: series mostly up to 92.2 µM. In short, it runs like this:
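Luminescent ATP signal (CellTiter-Glo, 30 min at room temperature) is the read-out after 24 h compound treatment of lymphoblastoid cells at 37 C. AC50 values come from Hill-equation fits across concentrations.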

A short description of experiment [17]: Cell Viability - LYMP2-022 (AID 987).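 Note: 0% = DMSO alone and full effect = tetraoctylammonium bromide at 92 µM; nearly all actives have a fitted effect of over 55% in size.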 To be noted: LYMP2-022 lymphoblastoid cell viability; series mostly up to 92.2 µM. Put shortly:
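qHTS: human lymphoblastoid cells 2500/well; 5 hr 37 C; cpd added; 24 hr 37 C; CellTiter-Glo, 30 min RT; luminescence. AC50 via Hill fit; tetraoctylammonium bromide positive ctrl.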

A short description of experiment [18]: Cell Viability - LYMP2-026 (AID 989). Note: % is set by controls: 0 for no effect and ±100 for the full control effect; nearly all actives have a fitted effect of over 50% in size. The following applies: LYMP2-026 lymphoblastoid cell viability, qHTS; series mostly up to 92.2 µM. Put shortly: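 Luminescent ATP signal (CellTiter-Glo, 30 min room temperature) measures viable lymphoblastoid cells after 24 hr compound treatment at 37 C. Decreased ATP reflects acute toxicity; AC50 values come from Hill-equation modeling.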

A short description of experiment [19]: qHTS assay for small molecule antagonists of retinoid X receptor alpha signaling (AID 588546).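 Note: cells stimulated with 9-cis-retinoic acid as agonist; % is set by controls: 0 for no effect and ±100 for the full control effect.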 To be noted: HEK293T RXRa-UAS-bla, beta-lactamase ratio, antagonist mode; measured here: W530 green channel, cytotoxicity proxy. Put shortly: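 Beta-lactamase reporter inhibition, read as CCF4 fluorescence ratio (ex 405, em 460/530 nm) after 2 h at RT. HEK293T UAS-bla cells, 2500/well, were stimulated with 9-cis-RA at 500 or 100 nM final alongside test compound for 18 h at 37 C.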

In experiment [20] the target is Voltage-gated inwardly rectifying potassium channel KCNH2 (Homo sapiens) (UniProt Q12809). Description: qHTS Assay for Small Molecule Inhibitors of the Human hERG Channel Activity (AID 588834). Note: potency is the fitted concentration of half-maximal effect. To be noted: U2OS BacMam hERG, FluxOR thallium flux fluorescence; series mostly up to 92.2 µM. Put shortly:
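U2OS cells transduced with hERG via BacMam (MOI ~100), plated 2000/well, loaded with FluxOR thallium dye, compound ~10 min, then stimulation buffer; fluorescence decrease read kinetically; AC50 from Hill fits.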

Values joined by “and” are separate entries in the source; they are usually repeats but may differ in a detail not shown here. Equal entries are not always repeated. Records with an inconclusive call do not appear. Active and inactive are the calls of the source. Unless noted, calls come from the whole dose curve; as a rule, active = well fitted curve in the direction sought with a large enough effect; inconclusive = small, poorly fitted or top-dose-only effect, or another doubt; inactive = no such curve, though single readings can be large; an effect the other way counts as inactive or inconclusive.

Chain of Voltage-gated inwardly rectifying potassium channel KCNH2 (Homo sapiens) (Q12809 whole entry, looked up): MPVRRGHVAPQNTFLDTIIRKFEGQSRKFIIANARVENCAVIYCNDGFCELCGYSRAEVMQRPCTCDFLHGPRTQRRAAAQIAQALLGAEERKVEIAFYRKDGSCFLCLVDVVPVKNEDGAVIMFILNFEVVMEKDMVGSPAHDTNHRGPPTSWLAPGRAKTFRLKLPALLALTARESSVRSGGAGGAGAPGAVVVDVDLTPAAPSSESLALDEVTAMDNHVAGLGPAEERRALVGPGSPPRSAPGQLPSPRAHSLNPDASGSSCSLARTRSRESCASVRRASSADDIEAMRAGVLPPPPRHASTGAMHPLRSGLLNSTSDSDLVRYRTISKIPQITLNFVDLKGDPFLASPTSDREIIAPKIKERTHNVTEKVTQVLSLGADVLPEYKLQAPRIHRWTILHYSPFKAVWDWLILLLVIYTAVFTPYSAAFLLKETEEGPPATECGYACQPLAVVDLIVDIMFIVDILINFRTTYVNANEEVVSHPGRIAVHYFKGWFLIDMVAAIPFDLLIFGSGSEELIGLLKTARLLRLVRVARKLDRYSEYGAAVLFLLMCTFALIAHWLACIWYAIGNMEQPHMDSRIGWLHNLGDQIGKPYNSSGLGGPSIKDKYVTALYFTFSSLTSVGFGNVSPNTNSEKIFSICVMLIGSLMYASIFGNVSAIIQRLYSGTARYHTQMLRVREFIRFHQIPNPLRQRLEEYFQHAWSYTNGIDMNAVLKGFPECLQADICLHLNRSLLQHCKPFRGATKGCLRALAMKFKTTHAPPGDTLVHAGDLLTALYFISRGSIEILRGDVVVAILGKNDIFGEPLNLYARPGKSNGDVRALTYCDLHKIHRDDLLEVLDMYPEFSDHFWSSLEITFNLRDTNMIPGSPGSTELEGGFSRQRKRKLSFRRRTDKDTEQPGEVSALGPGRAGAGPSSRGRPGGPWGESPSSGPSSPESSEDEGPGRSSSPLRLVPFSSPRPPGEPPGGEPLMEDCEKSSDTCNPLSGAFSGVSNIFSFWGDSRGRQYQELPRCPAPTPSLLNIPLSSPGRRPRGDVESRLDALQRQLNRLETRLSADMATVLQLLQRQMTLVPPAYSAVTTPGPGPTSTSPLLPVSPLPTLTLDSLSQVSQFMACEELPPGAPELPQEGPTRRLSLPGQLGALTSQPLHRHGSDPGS
Chain of Cytochrome P450 3A4 (Homo sapiens) (P08684 whole entry, looked up): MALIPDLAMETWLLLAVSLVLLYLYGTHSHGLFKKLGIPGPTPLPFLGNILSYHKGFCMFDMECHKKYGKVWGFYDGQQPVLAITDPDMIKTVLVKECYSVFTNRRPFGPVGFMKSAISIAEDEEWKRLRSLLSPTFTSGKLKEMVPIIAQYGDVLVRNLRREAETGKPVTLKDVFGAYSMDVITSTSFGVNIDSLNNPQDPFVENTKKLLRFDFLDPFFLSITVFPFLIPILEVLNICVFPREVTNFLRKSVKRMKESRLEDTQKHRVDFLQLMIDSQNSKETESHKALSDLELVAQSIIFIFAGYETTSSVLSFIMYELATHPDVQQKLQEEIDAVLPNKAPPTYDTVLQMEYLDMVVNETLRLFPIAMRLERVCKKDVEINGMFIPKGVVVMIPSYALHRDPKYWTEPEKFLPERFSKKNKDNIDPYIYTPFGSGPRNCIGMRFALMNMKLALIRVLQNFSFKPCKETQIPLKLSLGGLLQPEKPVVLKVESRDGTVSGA

As to `N#CC(O)c1ccccc1` (stereo not drawn), the Potency in experiment [1] and in experiment [2] was > 92 µM (inactive) each time. Further, the caspase-3 activation in experiment [3] is 2.09% (inactive). Besides, the result in experiment [4], in experiment [7] and in [8] was inactive. Also, the Potency result in experiment [5], in [6], in [9], in experiment [10], in experiment [11] and in [12] was “inactive” throughout. Besides, the Potency result in experiment [13], in experiment [14], in experiment [15], in experiment [16], in experiment [17] and in experiment [18] was “inactive” throughout. The Potency entry in experiment [20] was “inactive”. In addition, the max response in experiment [19] is -9.69%.
For the molecule `Cc1ccc(N)cc1N`, the Potency in experiment [1] and in experiment [2] was > 92 µM (inactive) in each case. In experiment [3], the caspase-3 activation is -0.424% (inactive). Further, the result in experiment [4], in experiment [7] and in experiment [8] was inactive. For the same molecule, the Potency result in [6], in [9], in experiment [10], in experiment [11], in experiment [12] and in experiment [13] was “inactive” each time. The Potency entry in [14], in experiment [15], in experiment [16], in experiment [17], in experiment [18] and in experiment [20] was “inactive” in each case. Also, the max response in experiment [19] is -0.584% and 0.527%.
With `ClC(Cl)(Cl)C(Cl)(Cl)Cl`, the Potency in experiment [1] and in [2] was > 92 µM (inactive) in each case. In [3], the caspase-3 activation was -0.424% (inactive). Moreover, the result in experiment [4], in [7] and in experiment [8] was inactive. Besides, the Potency result in experiment [5], in experiment [6], in experiment [9], in experiment [10], in [11] and in [12] was “inactive” in each case. The Potency result in [13], in experiment [14], in [15], in [16], in [17] and in experiment [18] was “inactive” in each case. Besides, in experiment [19], the max response was -34.4%.
With `BrCC(Br)C1CCC(Br)C(Br)C1` (stereo not drawn), the Potency is > 92 µM (inactive) in experiment [1], > 92 µM (inactive) in experiment [2] and 22.4 µM (active) in [20]. Further, the caspase-3 activation in [3] was 3.33% (inactive). Further, the result in experiment [4], in experiment [7] and in [8] was inactive. The Potency entry in experiment [6], in [10], in experiment [11], in [12], in experiment [13] and in experiment [14] was “inactive” in each case. The Potency result in [15], in [16], in experiment [17] and in [18] was “inactive” each time. Moreover, the max response in experiment [19] is -6.79%.
For the molecule `C=CCBr`, the Potency in experiment [1] and in experiment [2] was > 92 µM (inactive) throughout. Besides, the caspase-3 activation in [3] was -0.133% (inactive). Moreover, the Potency result in experiment [5], in experiment [6], in experiment [9], in [10], in experiment [11] and in experiment [12] was “inactive” each time. In addition, the Potency entry in experiment [13], in [14], in experiment [15], in experiment [16], in experiment [17] and in experiment [18] was “inactive” throughout. Besides, in [20], the Potency entry was “inactive”. The outcome in [7] was inactive. Moreover, in experiment [19], the max response is -4.43%.
For the molecule `ClCCOCOCCCl`, the Potency in experiment [1] and in experiment [2] was > 92 µM (inactive) throughout. Also, the caspase-3 activation in [3] was -0.171% (inactive). Besides, the call in [4], in experiment [7] and in [8] was inactive. For the same molecule, the Potency entry in experiment [5], in experiment [6], in [9], in experiment [10], in experiment [11] and in [12] was “inactive” each time. Besides, the Potency result in experiment [13], in [14], in [15], in experiment [16], in experiment [17] and in [18] was “inactive” throughout. Besides, the Potency entry in experiment [20] is “inactive”. In addition, in [19], the max response is -0.61%.
As to `CC(C)(OOC(C)(C)c1ccccc1)c1ccccc1`, the figures for the Potency in [1], in experiment [2] and in experiment [20] were > 92 µM (inactive), > 92 µM (inactive) and 15.8 µM (active), respectively. Moreover, in experiment [3], the caspase-3 activation was -0.0747% (inactive). For the same molecule, the outcome in experiment [4] and in experiment [8] was inactive. The Potency result in experiment [5], in [6], in [9], in experiment [10], in experiment [11] and in [12] was “inactive” in each case. For the same molecule, the Potency entry in experiment [13], in [14], in experiment [15], in [16], in experiment [17] and in [18] was “inactive” each time. The max response in experiment [19] was -11%.
